± gives the standard deviation of the averaged measurements.
How the values were obtained:
Experiment in all cases: promoter activity interaction Z-score (Lux/OD deviation from empty-vector control); higher = stronger promoter induction by the compound
[1] = system: E. coli BW25113 acrABp lux reporter
How it was run: (§1)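 E. coli BW25113 (wild type or marA, soxS or rob deletion) carrying low-copy luxCDABE promoter reporters grew in 40 µl LB Lennox in 384-well plates at 37°C. Each compound was tested at four 1:2 dilutions in biological duplicates. OD600 and luminescence were read every 30 min for 12 h. Areas were taken over 0–8 h (wild type) or 1–9 h (mutants), and wells below 10% of median growth area were removed. The score is the Z-transformed residual of growth-normalised luminescence fitted against the empty-vector control.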

[2] = system: E. coli BW25113 marRABp lux reporter
How it was run: as §1

[3] = system: E. coli BW25113 micFp lux reporter
How it was run: as §1

[4] = system: E. coli BW25113 ompFp lux reporter
How it was run: as §1

[5] = system: E. coli BW25113 robp lux reporter
How it was run: as §1

[6] = system: E. coli BW25113 soxSp lux reporter
How it was run: as §1

[7] = system: E. coli BW25113 tolCp lux reporter
How it was run: as §1

[8] = 13.7 µg/ml, genetic background: wild type
[9] = 13.7 µg/ml, genetic background: ΔmarA
[10] = 13.7 µg/ml, genetic background: Δrob
[11] = 13.7 µg/ml, genetic background: ΔsoxS
[12] = 27.5 µg/ml, genetic background: wild type
[13] = 27.5 µg/ml, genetic background: ΔmarA
[14] = 27.5 µg/ml, genetic background: Δrob
[15] = 27.5 µg/ml, genetic background: ΔsoxS
[16] = 54.9 µg/ml, genetic background: wild type
[17] = 54.9 µg/ml, genetic background: ΔmarA
[18] = 54.9 µg/ml, genetic background: Δrob
[19] = 54.9 µg/ml, genetic background: ΔsoxS
[20] = 109.8 µg/ml, genetic background: wild type
[21] = 109.8 µg/ml, genetic background: ΔmarA
[22] = 109.8 µg/ml, genetic background: Δrob
[23] = 109.8 µg/ml, genetic background: ΔsoxS

## CNC[C@H](O)c1ccc(O)c(O)c1 [Adrenalin]
[1]; [8]
  promoter activity interaction Z-score: -0.118 ± 0.26
[1]; [9]
  promoter activity interaction Z-score: -0.4 ± 0.56
[1]; [10]
  promoter activity interaction Z-score: 0.0418 ± 0.19
[1]; [11]
  promoter activity interaction Z-score: -0.382 ± 0.4
[1]; [12]
  promoter activity interaction Z-score: -0.0931 ± 0.1
[1]; [13]
  promoter activity interaction Z-score: 0.531 ± 0.016
[1]; [14]
  promoter activity interaction Z-score: -0.104 ± 0.11
[1]; [15]
  promoter activity interaction Z-score: -0.043 ± 0.052
[1]; [16]
  promoter activity interaction Z-score: -0.373 ± 0.29
[1]; [17]
  promoter activity interaction Z-score: 0.688 ± 0.54
[1]; [18]
  promoter activity interaction Z-score: -0.345 ± 0.12
[1]; [19]
  promoter activity interaction Z-score: -0.566 ± 0.013
[1]; [20]
  promoter activity interaction Z-score: -0.472 ± 0.26
[1]; [21]
  promoter activity interaction Z-score: 0.342 ± 0.19
[1]; [22]
  promoter activity interaction Z-score: 0.0555 ± 0.04
[1]; [23]
  promoter activity interaction Z-score: 0.539 ± 0.12
[2]; [8]
  promoter activity interaction Z-score: 0.121 ± 0.2
[2]; [9]
  promoter activity interaction Z-score: -0.289 ± 0.22
[2]; [10]
  promoter activity interaction Z-score: -0.0038 ± 0.073
[2]; [11]
  promoter activity interaction Z-score: -0.111 ± 0.21
[2]; [12]
  promoter activity interaction Z-score: 0.38 ± 0.26
[2]; [13]
  promoter activity interaction Z-score: 0.173 ± 0.6
[2]; [14]
  promoter activity interaction Z-score: 0.209 ± 0.28
[2]; [15]
  promoter activity interaction Z-score: 0.0712 ± 0.22
[2]; [16]
  promoter activity interaction Z-score: -0.365 ± 0.31
[2]; [17]
  promoter activity interaction Z-score: -0.424 ± 0.13
[2]; [18]
  promoter activity interaction Z-score: -0.339 ± 0.43
[2]; [19]
  promoter activity interaction Z-score: -0.285 ± 0.12
[2]; [20]
  promoter activity interaction Z-score: -0.142 ± 0.4
[2]; [21]
  promoter activity interaction Z-score: -0.43 ± 0.15
[2]; [22]
  promoter activity interaction Z-score: 0.0375 ± 0.16
[2]; [23]
  promoter activity interaction Z-score: 0.218 ± 0.26
[3]; [8]
  promoter activity interaction Z-score: -0.11 ± 0.0085
[3]; [9]
  promoter activity interaction Z-score: -0.0104 ± 0.018
[3]; [10]
  promoter activity interaction Z-score: 0.263 ± 0.12
[3]; [11]
  promoter activity interaction Z-score: -0.351 ± 0.072
[3]; [12]
  promoter activity interaction Z-score: -0.259 ± 0.091
[3]; [13]
  promoter activity interaction Z-score: -0.0735 ± 0.14
[3]; [14]
  promoter activity interaction Z-score: 0.173 ± 0.31
[3]; [15]
  promoter activity interaction Z-score: 0.192 ± 0.11
[3]; [16]
  promoter activity interaction Z-score: -0.122 ± 0.19
[3]; [17]
  promoter activity interaction Z-score: 0.0635 ± 0.093
[3]; [18]
  promoter activity interaction Z-score: 0.189 ± 0.21
[3]; [19]
  promoter activity interaction Z-score: -0.508 ± 0.077
[3]; [20]
  promoter activity interaction Z-score: -0.426 ± 0.33
[3]; [21]
  promoter activity interaction Z-score: -0.136 ± 0.074
[3]; [22]
  promoter activity interaction Z-score: 0.0853 ± 0.074
[3]; [23]
  promoter activity interaction Z-score: -0.142 ± 0.14
[4]; [8]
  promoter activity interaction Z-score: 0.379 ± 0.018
[4]; [9]
  promoter activity interaction Z-score: -0.309 ± 0.22
[4]; [10]
  promoter activity interaction Z-score: -0.171 ± 0.37
[4]; [11]
  promoter activity interaction Z-score: -0.679 ± 0.25
[4]; [12]
  promoter activity interaction Z-score: 0.362 ± 0.017
[4]; [13]
  promoter activity interaction Z-score: 0.00142 ± 0.52
[4]; [14]
  promoter activity interaction Z-score: -0.0408 ± 0.55
[4]; [15]
  promoter activity interaction Z-score: -0.0291 ± 0.36
[4]; [16]
  promoter activity interaction Z-score: -0.597 ± 0.18
[4]; [17]
  promoter activity interaction Z-score: 0.175 ± 0.27
[4]; [18]
  promoter activity interaction Z-score: -1.07 ± 0.55
[4]; [19]
  promoter activity interaction Z-score: -0.961 ± 0.21
[4]; [20]
  promoter activity interaction Z-score: -0.0147 ± 0.25
[4]; [21]
  promoter activity interaction Z-score: -0.377 ± 0.44
[4]; [22]
  promoter activity interaction Z-score: -0.876 ± 1.6
[4]; [23]
  promoter activity interaction Z-score: -0.239 ± 0.22
[5]; [8]
  promoter activity interaction Z-score: -0.189 ± 0.26
[5]; [9]
  promoter activity interaction Z-score: -0.738 ± 0.13
[5]; [10]
  promoter activity interaction Z-score: -0.362 ± 0.49
[5]; [11]
  promoter activity interaction Z-score: -0.567 ± 0.17
[5]; [12]
  promoter activity interaction Z-score: 0.83 ± 0.5
[5]; [13]
  promoter activity interaction Z-score: -0.178 ± 0.0036
[5]; [14]
  promoter activity interaction Z-score: -0.489 ± 0.6
[5]; [15]
  promoter activity interaction Z-score: -0.00139 ± 0.12
[5]; [16]
  promoter activity interaction Z-score: -0.414 ± 0.15
[5]; [17]
  promoter activity interaction Z-score: -0.097 ± 0.33
[5]; [18]
  promoter activity interaction Z-score: -0.505 ± 1.8
[5]; [19]
  promoter activity interaction Z-score: -0.645 ± 0.021
[5]; [20]
  promoter activity interaction Z-score: -0.53 ± 0.61
[5]; [21]
  promoter activity interaction Z-score: -0.598 ± 0.62
[5]; [22]
  promoter activity interaction Z-score: -1.48 ± 0.78
[5]; [23]
  promoter activity interaction Z-score: -1.95 ± 0.2
[6]; [8]
  promoter activity interaction Z-score: 0.381 ± 0.43
[6]; [9]
  promoter activity interaction Z-score: 0.0748 ± 0.12
[6]; [10]
  promoter activity interaction Z-score: 0.425 ± 0.29
[6]; [11]
  promoter activity interaction Z-score: -0.181 ± 0.096
[6]; [12]
  promoter activity interaction Z-score: 0.23 ± 0.19
[6]; [13]
  promoter activity interaction Z-score: 0.131 ± 0.16
[6]; [14]
  promoter activity interaction Z-score: 0.208 ± 0.28
[6]; [15]
  promoter activity interaction Z-score: 0.264 ± 0.64
[6]; [16]
  promoter activity interaction Z-score: 0.0152 ± 0.17
[6]; [17]
  promoter activity interaction Z-score: -0.0453 ± 0.22
[6]; [18]
  promoter activity interaction Z-score: 0.121 ± 0.0073
[6]; [19]
  promoter activity interaction Z-score: -0.333 ± 0.19
[6]; [20]
  promoter activity interaction Z-score: -0.143 ± 0.091
[6]; [21]
  promoter activity interaction Z-score: -0.248 ± 0.045
[6]; [22]
  promoter activity interaction Z-score: 0.0524 ± 0.1
[6]; [23]
  promoter activity interaction Z-score: 0.0254 ± 0.36
[7]; [8]
  promoter activity interaction Z-score: -0.595 ± 0.65
[7]; [9]
  promoter activity interaction Z-score: -0.333 ± 0.39
[7]; [10]
  promoter activity interaction Z-score: 0.343 ± 0.15
[7]; [11]
  promoter activity interaction Z-score: -0.571 ± 0.34
[7]; [12]
  promoter activity interaction Z-score: -0.0385 ± 0.61
[7]; [13]
  promoter activity interaction Z-score: -0.394 ± 0.82
[7]; [14]
  promoter activity interaction Z-score: -0.578 ± 0.57
[7]; [15]
  promoter activity interaction Z-score: 1.04 ± 1.6
[7]; [16]
  promoter activity interaction Z-score: -0.749 ± 0.67
[7]; [17]
  promoter activity interaction Z-score: 0.176 ± 0.046
[7]; [18]
  promoter activity interaction Z-score: -0.0706 ± 0.3
[7]; [19]
  promoter activity interaction Z-score: 0.0714 ± 0.89
[7]; [20]
  promoter activity interaction Z-score: -0.414 ± 0.029
[7]; [21]
  promoter activity interaction Z-score: -0.30805 ± 0.0003
[7]; [22]
  promoter activity interaction Z-score: -0.0487 ± 0.27
[7]; [23]
  promoter activity interaction Z-score: -0.39 ± 1.4

Source: the supplement of paper PMC12282887
